Measured values as given in PubChem BioAssay AID1347074 (Center for Chemical Genomics, University of Michigan, 2019).
About 2,800 (6%) of roughly 47,000 compounds were called active. What follows is part of a selection rich in actives, with near analogues and random picks from the rest. Values without a mark were called inactive. No stated cut-off is given here; in the data, active means z-score above about 3 (passing the limit was not always enough); inactive means the rest.

target: Endoribonuclease Dicer (Homo sapiens) (UniProt Q9UPY3); test: inhibitors of Dicer pre-microRNA processing, primary screen, biochemical, cat-ELCCA, chemiluminescence (AID 1347074); conditions: cat-ELCCA pre-miR-21 Dicer processing, at 25 µM, active compounds read high;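 further: plate controls were vehicle for no effect and no enzyme for full effect; higher signal means more uncleaved substrate so more Dicer inhibition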
Sequence (Q9UPY3 whole entry, looked up): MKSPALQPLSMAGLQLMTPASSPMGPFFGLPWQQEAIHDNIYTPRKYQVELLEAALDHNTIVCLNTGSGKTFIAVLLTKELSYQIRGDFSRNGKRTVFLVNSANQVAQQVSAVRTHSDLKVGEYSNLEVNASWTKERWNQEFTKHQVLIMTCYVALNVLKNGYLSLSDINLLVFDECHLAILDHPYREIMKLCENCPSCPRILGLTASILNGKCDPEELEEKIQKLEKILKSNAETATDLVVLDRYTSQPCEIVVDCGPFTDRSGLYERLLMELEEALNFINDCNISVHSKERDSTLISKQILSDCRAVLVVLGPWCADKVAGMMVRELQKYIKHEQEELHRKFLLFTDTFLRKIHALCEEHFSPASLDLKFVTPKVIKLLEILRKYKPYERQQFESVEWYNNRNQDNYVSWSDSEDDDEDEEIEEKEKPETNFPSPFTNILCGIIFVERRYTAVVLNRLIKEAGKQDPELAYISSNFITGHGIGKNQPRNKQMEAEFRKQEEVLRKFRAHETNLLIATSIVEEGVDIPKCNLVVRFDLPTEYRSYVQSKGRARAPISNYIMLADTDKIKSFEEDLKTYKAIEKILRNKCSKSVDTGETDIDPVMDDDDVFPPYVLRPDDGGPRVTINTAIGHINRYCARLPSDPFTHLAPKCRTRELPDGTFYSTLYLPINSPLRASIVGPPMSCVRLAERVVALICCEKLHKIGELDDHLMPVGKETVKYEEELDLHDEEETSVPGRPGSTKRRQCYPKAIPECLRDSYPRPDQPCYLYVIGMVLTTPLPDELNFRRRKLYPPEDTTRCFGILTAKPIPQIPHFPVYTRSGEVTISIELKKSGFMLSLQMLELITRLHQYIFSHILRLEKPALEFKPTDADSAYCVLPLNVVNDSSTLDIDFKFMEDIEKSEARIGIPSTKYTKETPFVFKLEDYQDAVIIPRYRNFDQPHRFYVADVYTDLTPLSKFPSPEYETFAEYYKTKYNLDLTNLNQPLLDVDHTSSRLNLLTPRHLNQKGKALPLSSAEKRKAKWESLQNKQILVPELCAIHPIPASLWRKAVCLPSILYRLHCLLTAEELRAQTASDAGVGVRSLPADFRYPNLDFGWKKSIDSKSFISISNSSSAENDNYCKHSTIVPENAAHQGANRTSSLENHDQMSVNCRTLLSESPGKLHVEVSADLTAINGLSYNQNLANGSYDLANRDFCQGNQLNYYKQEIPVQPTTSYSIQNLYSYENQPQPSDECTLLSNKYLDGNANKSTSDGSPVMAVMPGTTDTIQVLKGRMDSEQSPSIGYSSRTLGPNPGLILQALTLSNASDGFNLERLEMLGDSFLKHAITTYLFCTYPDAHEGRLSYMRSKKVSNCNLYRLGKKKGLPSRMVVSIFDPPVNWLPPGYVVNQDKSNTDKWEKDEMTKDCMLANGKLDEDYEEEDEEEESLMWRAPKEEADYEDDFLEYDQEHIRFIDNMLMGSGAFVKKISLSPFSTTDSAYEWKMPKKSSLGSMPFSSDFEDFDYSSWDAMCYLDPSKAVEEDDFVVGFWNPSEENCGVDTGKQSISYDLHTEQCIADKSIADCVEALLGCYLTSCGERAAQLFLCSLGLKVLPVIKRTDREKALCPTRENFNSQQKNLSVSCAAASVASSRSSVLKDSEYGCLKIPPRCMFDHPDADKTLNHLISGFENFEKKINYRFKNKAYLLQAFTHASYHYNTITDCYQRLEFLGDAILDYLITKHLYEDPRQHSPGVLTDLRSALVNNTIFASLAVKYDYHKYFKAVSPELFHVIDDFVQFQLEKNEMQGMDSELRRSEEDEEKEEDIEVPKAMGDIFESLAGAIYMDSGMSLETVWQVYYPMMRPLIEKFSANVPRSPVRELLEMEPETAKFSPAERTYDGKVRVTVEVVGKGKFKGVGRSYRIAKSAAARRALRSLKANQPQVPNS

Question: With `Cc1cccc(Cl)c1N=C(N)N=C(N)N` as the compound, how does the z-score read?
Answer: Its z-score is 1.97.

Question: How did the z-score turn out when `Cc1cc2n(n1)C(c1cc(C(C)(C)C)c(O)cc1O)Nc1ccccc1-2` (stereo unspecified) was run?
Answer: The z-score was 3.4 (active).

Question: `O=C1NNC(c2ccccc2)=N/C1=C\c1ccc(Cl)cc1` was tested. Which z-score did it give?
Answer: The z-score was -3.16.

Question: How did the z-score turn out when `N#C/C(=C\c1sccc1Oc1ccccc1)S(=O)(=O)c1ccc(Cl)cc1` was run?
Answer: The z-score was -1.9.

Question: `Cn1c(Oc2ccccc2Br)nc2c1c(=O)n(Cc1ccccc1)c(=O)n2C` was tested. Which z-score did it give?
Answer: The z-score was 5.58 (active).

Question: `CN1CCc2c(sc3c2C(=O)NC(c2ccc(Br)cc2)N3)C1` (stereo unspecified) was tested. Which z-score did it give?
Answer: Its z-score is -0.13.

Question: `N#Cc1cccc(CSc2ncnc(N)n2)c1` was tested. Which z-score did it give?
Answer: The z-score was 3.87 (active).

Question: For `COc1cc(C(=O)NCC2CCCO2)c(OC)cc1C(=O)NCC1CCCO1` (stereo unspecified), which z-score is on record?
Answer: The z-score was 1.74.

Question: For `CC(C)NC(=O)NNc1cc(N(C)C)c(C#N)c(N(C)C)n1`, which z-score is on record?
Answer: Its z-score is -3.01.

Question: For `O=C1c2ccccc2C(=O)C1c1ccccc1F`, which z-score is on record?
Answer: The z-score was 20.4 (active).

Question: With `COC(=O)c1sc(C(F)(F)F)c(-c2ccccc2)c1S(=O)(=O)N(C)C` as the compound, how does the z-score read?
Answer: The z-score was 0.21.

Question: Which z-score does the source give for `COc1ccc2cccc(OC)c2n1` here?
Answer: Its z-score is -1.05.

Question: With `Nc1n[nH]c2c1CSc1ccc(Cl)cc1-2` as the compound, how does the z-score read?
Answer: Its z-score is -4.16.

Question: `Cc1cc(C)n(C(C)C(=O)Nc2ccc(F)cc2)c(=O)n1` (stereo unspecified) was tested. Which z-score did it give?
Answer: Its z-score is 2.63.

Question: `CC(C)(C)c1ccc(-c2cc(NC(=O)c3ccc(Cl)cc3)n[nH]2)cc1` was tested. Which z-score did it give?
Answer: Its z-score is 1.49.

Question: Which z-score does the source give for `CCOC(=O)c1c(NC(=O)c2sc3nc(C)cc(COC)c3c2N)sc2c1CCCC2` here?
Answer: Its z-score is -1.64.

Question: `COc1ccc(-c2noc(-c3ccc(Br)cc3)n2)cc1` was tested. Which z-score did it give?
Answer: The z-score was 1.15.

Question: How did the z-score turn out when `Cc1nc2cc(-n3c(O)c[nH]c3=O)ccc2s1` was run?
Answer: The z-score was 1.96.

Question: Which z-score does the source give for `CCOC(=O)C1=C(c2ccccc2)Nc2nc3ccccc3n2C1c1ccc(O)c(OCC)c1` (stereo unspecified) here?
Answer: Its z-score is -6.05.

Question: Which z-score does the source give for `CN1c2ccc(Cl)cc2C(C)(C)C12C=Nc1c(ccc3ccccc13)O2` (stereo unspecified) here?
Answer: Its z-score is -0.52.

Question: Which z-score does the source give for `O=C1CC(NCC2CCCCC2)C(=O)N1c1ccccc1` (stereo unspecified) here?
Answer: Its z-score is 3.63 (active).

Question: How did the z-score turn out when `CC(=O)N1CCc2cc(NC(=S)Nc3ccccc3Cl)ccc21` was run?
Answer: Its z-score is 0.03.

Question: Which z-score does the source give for `CCN1/C(=C\C=C\c2scc[n+]2CC)Sc2c1ccc1ccccc21` here?
Answer: The z-score was -2.64.

Question: How did the z-score turn out when `Cc1cc(C)c2c(-n3cccc3)c(C(=O)c3ccc(Cl)cc3)sc2n1` was run?
Answer: The z-score was -2.32.

Question: For `Fc1ccc(-n2nnnc2-c2cnc3ccc(Cl)cc3c2-c2ccccc2)cc1`, which z-score is on record?
Answer: The z-score was 0.2.

Question: `CCOC(=O)c1nnn2c1nc(N1CCN(c3ccccc3)CC1)c1ccccc12` was tested. Which z-score did it give?
Answer: The z-score was 0.67.
